Only some compounds are listed: those with a hit (about 7.9% of all), similar ones and a draw of the others.
HT1080 IDH1KD tx = HT-1080 IDH1 knockdown cell toxicity (counter line); HT-1080 IDH1 knockdown viability, ATP luminescence, 48 h; Potency, µM (highest dose often 46.1 µM), usual class: cytotoxic; hit rate 2% among 360,000; AID 686971
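% activity derives from luminescence (CellTiter-Glo), normalised to DMSO and no-cell wells. HT-1080-IDH1KD cells, 750/well, had 48 h compound exposure at 37 °C.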
KB-V1 cytotox = KB-V1 MDR subline cytotoxicity | KB-V1 MDR cells viability, CellTiter-Glo, 72 h | hit rate 3.4% among 400,000 | Potency, µM (series often up to 46.1 µM), actives largely listed as cytotoxic | AID 1347076; further: nearly all actives have a fitted effect of over 60% in size
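Following 72 h at 37 degrees C with compound, KB-V1 cell viability was read by CellTiter-Glo luminescence, medium being phenol-red-free DMEM plus 10% FBS; concentration-response parameters came from normalized, curve-fitted qHTS data.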
HT1080NT lethal = kills 2HG-producing HT-1080-NT fibrosarcoma cells | HT-1080-NT fibrosarcoma viability, CellTiter-Glo ATP luminescence, 48 h | Potency, µM (titrated, usually from 46.1 µM), usual class: cytotoxic | hit rate 1.6% among 360,000;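 further: NT is the 2HG producing partner of a matched IDH1 knockdown line; nearly all actives have a fitted effect of over 55% in size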
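A 48-hour cytotoxicity screen used HT-1080-NT cells plated 2 hours before compound delivery. ATP-based CellTiter-Glo luminescence measured viability, normalized to DMSO and no-cell controls.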
SW480 rerep = DNA re-replication induction in SW480 cells; hit rate 1.8% among 340,000; Potency, µM (titrated, usually from 46.1 µM), most hits filed as activators; SW480 DNA re-replication, Hoechst DNA content imaging, 48 h; further: nearly all actives have a fitted effect of over 55% in size
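Per well, 250 cells were exposed to pinned compound for 48 hr. Nuclear DNA was visualised with Hoechst (40 min, 37 C) and total object intensity recorded by fluorescence scanning.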
MCF10A rereplic = induces DNA re-replication in MCF 10a normal breast cells; MCF 10A DNA re-replication, Hoechst nuclear intensity, 48 h; Potency, µM (doses to about 46.1 µM), actives largely listed as activators; hit rate 2.9% among 350,000; AID 624296; further: nearly all actives have a fitted effect of over 50% in size
KB-3-1 cytotox = kills parental KB-3-1 adenocarcinoma cells; KB-3-1 viability, CellTiter-Glo ATP luminescence, 72 h; Potency, µM (series often up to 46.1 µM), most hits filed as cytotoxic; hit rate 1.4% among 400,000; AID 1347075; further: nearly all actives have a fitted effect of over 60% in size
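Screening of KB-3-1 cells (DMEM, 10% FBS, phenol-red free) ran from lowest to highest compound concentration; after 72 h at 37 °C viability was read luminescently and curves fitted.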
Of the large screens only hits and unclear results are named; the others gave an inactive call. The call rests on the fitted dose curve; in most records, active means well fitted curve in the direction sought with a large enough effect; inconclusive means small, poorly fitted or top-dose-only effect, or another doubt; inactive means no such curve, though single readings can be large; an effect the other way counts as inactive or inconclusive.

O=C(Nc1ccc(S(=O)(=O)NC2=NCCCCC2)cc1)c1ccc(Cl)c([N+](=O)[O-])c1	HT1080NT lethal inconclusive, MCF10A rereplic 20.6µM
O=C1N/C(=C/c2ccc(Br)cc2)C(O)=C1C=NCc1ccccc1	HT1080 IDH1KD tx inconclusive, KB-V1 cytotox inconclusive, HT1080NT lethal inconclusive, SW480 rerep inconclusive, MCF10A rereplic inconclusive, KB-3-1 cytotox 4.6µM
S=C(NCCNC(=S)Nc1ccccc1Cl)Nc1ccccc1Cl	none
CCCCN1C(=O)CC2CCOC21C (stereo not given)	none (no result: SW480 rerep, MCF10A rereplic)
CC(C)CNS(=O)(=O)c1ccc(S(=O)(=O)N2CCC3(CC2)OCCO3)cc1	KB-V1 cytotox 15µM, SW480 rerep 0.18µM
O=C(CCCCCn1c(=S)[nH]c2ccc(N3CCOCC3)cc2c1=O)NCc1ccccc1	none
Cn1c(N=Nc2ccccc2)nc2ccccc21	HT1080 IDH1KD tx 10µM, KB-V1 cytotox 8.2µM, HT1080NT lethal 8.2µM, SW480 rerep inconclusive, MCF10A rereplic inconclusive
CC(=O)Oc1c(C)c(OC(C)=O)c2c(c1C(C)=O)OC1CC(=O)C(C(C)=O)=C(O)C21C (stereo not given)	KB-V1 cytotox inconclusive
Cc1ccc(S(=O)(=O)CC(N)=O)cc1	MCF10A rereplic inconclusive
Cc1ccc(C(=O)COC(=O)c2cn3ccccc3n2)cc1	KB-V1 cytotox inconclusive, MCF10A rereplic 0.58µM
COc1ccc2cc(CCNC(=O)C(C)(C)C)c(=O)[nH]c2c1	KB-3-1 cytotox inconclusive
O=C(O)CCn1c(=S)oc2ccccc21	none
Cc1ccc(/C=N/NC(=O)c2ccc(Br)o2)s1	SW480 rerep inconclusive
Cc1ccc(C=NNC(=O)c2cc(-c3cccnc3)nc3ccccc23)o1	HT1080 IDH1KD tx inconclusive, KB-V1 cytotox inconclusive, HT1080NT lethal inconclusive, SW480 rerep 7.3µM, MCF10A rereplic 5.2µM, KB-3-1 cytotox inconclusive
CCCCN(C)C(=O)c1ccc(Nc2nc(C(N)Cc3ccccc3)cs2)nc1 (stereo not given)	HT1080NT lethal 23µM (no result: SW480 rerep, MCF10A rereplic)
Cc1ccc(-c2c(C#N)c(N)nc3c2CCCCC3)o1	MCF10A rereplic inconclusive, KB-3-1 cytotox inconclusive
COc1ccc(O)c(/C=N/NC(=S)Nc2cccc(S(=O)(=O)N(C)C)c2)c1	HT1080 IDH1KD tx inconclusive, KB-V1 cytotox 4.11µM, SW480 rerep inconclusive, MCF10A rereplic 14.6µM
O=C1NC(=S)SC1=Cc1ccccc1Br	HT1080 IDH1KD tx inconclusive, HT1080NT lethal inconclusive, MCF10A rereplic 15µM, KB-3-1 cytotox inconclusive
CC(=NNc1nc2ccccc2o1)c1ncccn1	HT1080 IDH1KD tx 1.2µM, KB-V1 cytotox inconclusive, HT1080NT lethal inconclusive, SW480 rerep inconclusive, MCF10A rereplic inconclusive, KB-3-1 cytotox 1.8µM
CCc1ccc(NC(=O)CC(c2ccc(C)cc2)N2Cc3ccccc3C2=O)cc1 (stereo not given)	none (no result: HT1080 IDH1KD tx, HT1080NT lethal, SW480 rerep, MCF10A rereplic)
Clc1ccccc1Cn1nnc2c(N3CCCC3)ncnc21	HT1080 IDH1KD tx 20µM, HT1080NT lethal inconclusive
O=C(CSc1ncnc2c1nnn2Cc1ccccc1F)N1CCN(c2ccccc2)CC1	KB-V1 cytotox inconclusive, MCF10A rereplic 20.6µM, KB-3-1 cytotox inconclusive
CCOC(=O)c1c(-c2ccc(C)cc2)csc1NC(=O)CCSc1nnc2ccccn12	KB-V1 cytotox 16µM, MCF10A rereplic inconclusive
COc1ccc(-c2nnc(NC(=O)c3ccc([N+](=O)[O-])o3)o2)c(OC)c1	KB-V1 cytotox inconclusive, SW480 rerep 16.4µM, MCF10A rereplic 8.2µM
C=CCn1c(SCC(=O)c2ccc(Cl)cc2)nnc1-c1ccc2c(c1)OCO2	KB-V1 cytotox inconclusive, SW480 rerep inconclusive
C[C@H]1CN([C@@H](C)CO)C(=O)c2cc(NS(=O)(=O)c3ccc(Cl)cc3)ccc2O[C@@H]1CN(C)CC1CCCCC1	none
Cc1nc(SCc2nc3ccc(Cl)cc3[nH]2)c2oc3ccccc3c2n1	MCF10A rereplic inconclusive (no result: HT1080 IDH1KD tx, HT1080NT lethal)
CCOc1cc(CNn2cn[nH]c2=S)cc(Cl)c1OCc1ccccc1F	KB-V1 cytotox 16µM, SW480 rerep inconclusive
O=C(CN(Cc1ccccc1)S(=O)(=O)c1ccc2c(c1)OCCO2)N/N=C/c1cccc(Br)c1	KB-V1 cytotox 18.4µM
c1ccc(Nc2nc(-c3ccccc3)ns2)cc1	none
CCN1CCN(C(=O)c2cc(COc3ccc4ncccc4c3)on2)CC1	KB-V1 cytotox 16µM
CCOC(=O)c1ccc(NC(=O)c2ccccc2[N+](=O)[O-])cc1	none
CN(C)CCCN(Cc1ccccc1)C(=S)Nc1ccc(OC(F)F)cc1	KB-V1 cytotox inconclusive (no result: SW480 rerep)
O=C(N=C1SC2CS(=O)(=O)CC2N1Cc1ccc(Cl)cc1)C1CCCO1 (stereo not given)	none
CC1CCC(NC(=O)CN(C)CC(=O)Nc2ccc(F)cc2)CC1 (stereo not given)	KB-V1 cytotox 23µM
Cc1sc2ncnc(N3CCC(C(=O)N(C)CC(=O)Nc4ccc(Cl)c(C(F)(F)F)c4)CC3)c2c1C	HT1080 IDH1KD tx 16µM, HT1080NT lethal inconclusive, MCF10A rereplic inconclusive, KB-3-1 cytotox 21µM
CC(/C=N/NC(=S)Nc1cccc(S(=O)(=O)N(C)C)c1)c1ccccc1 (stereo not given)	KB-V1 cytotox 20.6µM
CN(C)c1ccc(-c2n(C)c3ccccc3[n+]2C)cc1	HT1080 IDH1KD tx 8.9µM, HT1080NT lethal 5.6µM, SW480 rerep inconclusive, MCF10A rereplic inconclusive, KB-3-1 cytotox 2.9µM
O=S(=O)(NCc1c(Cl)cccc1Oc1ccccc1)c1ccc(F)cc1	SW480 rerep inconclusive, MCF10A rereplic inconclusive, KB-3-1 cytotox 16µM
O=C(CN1CCN(CCC(=O)Nc2ccccc2F)CC1)Nc1ccc(F)cc1	none
Cc1ccc(/C=N/N2CCN(c3ccccn3)CC2)cc1	none
O=C1NCCN(Cc2ccoc2)C1CC(=O)N(CCO)Cc1ccccc1 (stereo not given)	SW480 rerep 18µM
Cc1ccc(-n2nc(C)c3c(C)c(CCC(=O)NC(C)c4ccccc4)c(C)nc32)cc1 (stereo not given)	none
O=C(CCl)Nc1cccc(-c2cnc3ccccc3n2)c1	HT1080 IDH1KD tx inconclusive, KB-V1 cytotox 13µM, HT1080NT lethal inconclusive, SW480 rerep 12µM, MCF10A rereplic inconclusive, KB-3-1 cytotox 10µM

From PubChem
